Laboratory results: PubChem BioAssay AID689 (Sanford-Burnham Center for Chemical Genomics, 2007)
The whole screen tested about 62,000 compounds, of which about 80 (0.1%) were called active. How the calls were made is not given here. These entries were drawn from the full list. Entries with a potency or affinity are not part of this list.

These compounds were tested against Ephrin type-A receptor 4 (Mus musculus) (UniProt Q03137) (assay: EphA4 ligand-binding antagonists – biochemical, colorimetric, mouse EphA4, primary screen (AID 689)). Conditions: EphA4-AP binding to KYL peptide, pNPP A405, at 10 µM, stronger effect = higher value.
Chain of Ephrin type-A receptor 4 (Mus musculus) (Q03137 whole entry, looked up): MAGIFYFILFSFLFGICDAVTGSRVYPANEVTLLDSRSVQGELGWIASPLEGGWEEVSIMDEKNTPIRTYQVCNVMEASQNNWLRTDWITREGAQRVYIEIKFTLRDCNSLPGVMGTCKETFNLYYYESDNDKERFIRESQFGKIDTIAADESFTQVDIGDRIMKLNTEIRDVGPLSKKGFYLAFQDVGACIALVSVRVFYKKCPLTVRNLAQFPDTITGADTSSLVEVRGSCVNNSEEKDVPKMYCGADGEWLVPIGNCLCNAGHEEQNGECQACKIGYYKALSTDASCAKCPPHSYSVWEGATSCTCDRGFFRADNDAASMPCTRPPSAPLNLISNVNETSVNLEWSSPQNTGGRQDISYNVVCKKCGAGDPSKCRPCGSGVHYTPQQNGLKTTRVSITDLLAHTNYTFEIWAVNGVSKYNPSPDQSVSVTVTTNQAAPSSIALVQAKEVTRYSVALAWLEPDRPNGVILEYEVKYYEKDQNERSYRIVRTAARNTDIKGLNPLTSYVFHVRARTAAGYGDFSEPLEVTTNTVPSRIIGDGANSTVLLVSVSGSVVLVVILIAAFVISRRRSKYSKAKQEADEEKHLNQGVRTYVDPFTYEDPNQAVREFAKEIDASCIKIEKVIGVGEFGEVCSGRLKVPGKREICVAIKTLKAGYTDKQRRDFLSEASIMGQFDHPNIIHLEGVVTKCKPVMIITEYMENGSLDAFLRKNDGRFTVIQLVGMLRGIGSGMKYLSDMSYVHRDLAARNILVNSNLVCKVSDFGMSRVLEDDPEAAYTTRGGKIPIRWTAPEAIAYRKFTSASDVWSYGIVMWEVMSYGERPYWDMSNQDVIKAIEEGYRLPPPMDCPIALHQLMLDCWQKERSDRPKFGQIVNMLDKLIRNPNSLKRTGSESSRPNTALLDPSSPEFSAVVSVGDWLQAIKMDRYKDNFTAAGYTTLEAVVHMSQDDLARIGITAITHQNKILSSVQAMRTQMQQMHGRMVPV

| SMILES | inhibition |
| --- | --- |
| Cc1cc(C)n2nc(SC3CCCCN(C(=O)c4ccc(F)cc4)C3=O)nc2n1 (stereo unspecified) | -9.7% (inactive) |
| Cc1nn2cc(-c3ccccc3)nc2s1 | -24.1% (inactive) |
| c1ccc(-c2cn3nc4c(nc3n2)CCCC4)cc1 | 5.2% (inactive) |
| Cc1cc(=O)[nH]c(SCCOc2ccccc2C)n1 | -0.8% [this sample at 5 µg/mL] (inactive) |
| CC1CC(C)CN(C(=O)CSc2nnc(-c3ccc(F)cc3)o2)C1 (stereo unspecified) | 8.1% (inactive) |
| Cc1ccc(C(=O)N/C(=C\c2ccc([N+](=O)[O-])cc2)C(=O)NCCc2ccccc2)cc1 | 1.8% (inactive) |
| Cc1ccc(NC(=O)/C(=C\c2ccc([N+](=O)[O-])cc2)NC(=O)c2ccccc2)cc1 | -12.9% (inactive) |
| COc1ccc(NC(=O)/C=C/c2ccccc2Cl)c([N+](=O)[O-])c1 | -10.9% [this sample at 5 µg/mL] (inactive) |
| CC1=N/C(=C\c2ccc([N+](=O)[O-])cc2)C(=O)N1c1ccc(Br)c(C)c1 | 40.9% (inactive) |
| CC1=N/C(=C\c2ccc([N+](=O)[O-])cc2)C(=O)N1c1ccc(Cl)cc1 | 22.2% (inactive) |
| O=C(COc1ccccc1)Nc1ccc(S(=O)(=O)N2CCOCC2)cc1 | 5.4% (inactive) |
| C=C(C)Cn1c(COc2ccccc2)nnc1SCC(=O)O | 1.1% (inactive) |
| O=C(/C(=C/c1ccccc1[N+](=O)[O-])c1nc2ccccc2[nH]1)c1ccccc1 | 9% [this sample at 5 µg/mL] (inactive) |
| Cc1ccc(N2C(=O)/C(=C\c3ccc(-c4ccc(Cl)c(C(=O)O)c4)o3)C(=O)NC2=S)cc1 | -13.7% [this sample at 5 µg/mL] (inactive) |
| O=C1NC(=O)N(c2ccc(Cl)cc2)C(=O)/C1=C/c1ccc(-c2ccc(Cl)c(C(=O)O)c2)o1 | -6.4% [this sample at 5 µg/mL] (inactive) |
| CN1C(=O)C(=Cc2ccc(-c3ccc(Cl)c(C(=O)O)c3)o2)C(=O)N(C)C1=O | 12.8% [this sample at 5 µg/mL] (inactive) |
| CCOC(=O)c1cc(-c2ccc(C=C3C(=O)N(C)C(=O)N(C)C3=O)o2)ccc1Cl | 11% [this sample at 5 µg/mL] (inactive) |
| COc1ccc(/C=C/C(=O)Nc2cccc([N+](=O)[O-])c2)cc1Br | 1.9% [this sample at 5 µg/mL] (inactive) |
| COC(=O)c1cccc(NC(=O)COC(=O)CSc2nc(C)cc(C)n2)c1 | -9.9% (inactive) |
| Cn1c(SCCOc2ccc(Cl)cc2)nnc1-c1ccncc1 | 13% (inactive) |
| Cc1ccc(CNc2oc(C)nc2C#N)cc1 | -0.9% (inactive) |
